Test results: the supplement of paper PMC13380429
Unmarked numbers belong to inactive results.

Test system: Vero E6 infected with SARS-CoV-2
Assay: inhibition of SARS-CoV-2 cytopathic effect; higher = more antiviral protection, active = above 15
Details: 48 h

Compound | inhibition of SARS-CoV-2 cytopathic effect (1 nM) [%] | inhibition of SARS-CoV-2 cytopathic effect (8.33 nM) [%] | inhibition of SARS-CoV-2 cytopathic effect (100 nM) [%] | inhibition of SARS-CoV-2 cytopathic effect (833.33 nM) [%] | inhibition of SARS-CoV-2 cytopathic effect (10000 nM)
C=CC(=O)Nc1cccc(Nc2nc(Nc3ccc(Oc4ccnc(C(=O)NC)c4)cc3)ncc2F)c1 | -1.65 | 1.5 | 0.39 | -1.84 | 9.86%
CCc1cc(-c2[nH]nc(C)c2-c2ccc3c(c2)OCCO3)c(O)cc1O | -2.8 | -1.99 | -0.23 | -1.82 | -2.59%
C[C@H]1NCc2cc(-c3ccc4c(=O)c(C(=O)O)cn(C5CC5)c4c3OC(F)F)ccc21 [garenoxacin] | -4.16 | -1.9 | 1.67 | 3.28 | 1.04%
c1cc2c(cc1C1CCCCC1)c1c3n2CCNC3CCC1 (stereo not given) [tetrindole] | 1.68 | 1.55 | -2.86 | -1.8 | 20.8% (active)
Oc1ccc(Cl)c2cccnc12 [cloxyquin] | 1.22 | 0.37 | 2.68 | 3.29 | -0.16%
CN1CCN(c2nc(C3=C(c4c[nH]c5ccccc45)C(=O)NC3=O)c3ccccc3n2)CC1 [sotrastaurin] | 0.12 | 1.74 | -0.57 | -1.82 | 4.89%
CCOP(=S)(OCC)Oc1cc(C)nc(C(C)C)n1 [dimpylate] | 1.47 | -0.54 | 2.07 | 1.11 | -3.47%
NC(=O)c1cccnc1 [nicotinamide] | -0.85 | 1.53 | -1.16 | 2.49 | 7.29%
COc1c(OCCCN2CCOCC2)ccc2c1N=C(NC(=O)c1cnc(N)nc1)N1CCN=C21 [copanlisib] | -2.48 | -1.99 | -3.58 | -5.18 | -12.2%
CC(C)COc1ccc(CNC(=O)N(Cc2ccc(F)cc2)C2CCN(C)CC2)cc1 [pimavanserin] | -1.81 | -0.8 | 0.2 | -0.47 | 24% (active)
CN(C)CCOC1=Cc2ccccc2Sc2ccc(Cl)cc21 [zotepine] | 3.4 | 2.96 | 4.34 | 0.16 | -3.52%
CC(O)COC[C@H]1O[C@@H]2O[C@H]3[C@H](O)[C@@H](O)[C@@H](O[C@H]4[C@H](O)[C@@H](O)[C@@H](O[C@H]5[C@H](O)[C@@H](O)[C@@H](O[C@H]6[C@H](O)[C@@H](O)[C@@H](O[C@H]7[C@H](O)[C@@H](O)[C@@H](O[C@H]8[C@H](O)[C@@H](O)[C@@H](O[C@H]1[C@H](O)[C@H]2O)O[C@@H]8COCC(C)O)O[C@@H]7COCC(C)O)O[C@@H]6COCC(C)O)O[C@@H]5COCC(C)O)O[C@@H]4COCC(C)O)O[C@@H]3COCC(C)O (stereo partly drawn) [hydroxypropyl-beta-cyclodextrin] | 1.48 | -0.26 | 1.56 | 0.29 | 0.7%
CNC(=O)c1c(I)c(C(=O)NCC(=O)Nc2c(I)c(C(=O)O)c(I)c(C(=O)NCCO)c2I)c(I)c(N(C)C(C)=O)c1I [ioxaglic-acid] | 1.6 | 1.46 | 1.47 | 0.75 | 0.41%
COc1cc(C(C)=O)ccc1OCCCN1CCC(c2noc3cc(F)ccc23)CC1 [iloperidone] | -1.11 | -0.19 | 0.99 | -0.53 | -3.95%
NC(=O)N/N=C/c1ccc([N+](=O)[O-])o1 [nitrofurazone] | 0.32 | 0.46 | -1.2 | -0.04 | 0.07%
COc1ccc(C(=O)N2CCCc3cc(C4=NNC(=O)SC4C)ccc32)cc1OC (stereo not given) | -1.28 | 2.27 | 0.07 | 0.74 | 4.36%
N#Cc1c(N(CC(=O)O)CC(=O)O)sc(C(=O)O)c1CC(=O)O [Strontium Ranelate] | 1.28 | 2.01 | 0.58 | 5.99 | 1.75%
C[C@H](CSC(=O)c1ccccc1)C(=O)N1C[C@@H](Sc2ccccc2)C[C@H]1C(=O)O [zofenopril-calcium] | 0.93 | -2.52 | -3.63 | -4.57 | -1.54%
C[C@]12CCC(=O)C=C1CC[C@@H]1[C@@H]2[C@@H](O)C[C@@]2(C)[C@H]1CC[C@]2(O)C(=O)COP(=O)(O)O [hydrocortisone-phosphate] | 1.12 | 3.34 | 2.4 | 2.84 | 1.11%

Compound | inhibition of SARS-CoV-2 cytopathic effect (1 nM) [%] | inhibition of SARS-CoV-2 cytopathic effect (8.33 nM) [%] | inhibition of SARS-CoV-2 cytopathic effect (100 nM) [%] | inhibition of SARS-CoV-2 cytopathic effect (833.33 nM) [%] | inhibition of SARS-CoV-2 cytopathic effect (10000 nM)
C=C1CC[C@@]2(O)[C@H]3Cc4ccc(O)c5c4[C@@]2(CCN3CC2CC2)[C@H]1O5 [nalmefene] | 1.67 | 1.64 | 2.15 | -1.46 | -3.45%
OCCCCO [1,4-butanediol] | -4.4 | -1.22 | -1.14 | 0.26 | -1.17%
N[C@@H](Cc1ccc(Cl)cc1)C(=O)O (racemic) [fenclonine-(+/-)] | 1.09 | 0.73 | 0.7 | 4.29 | 3%
O=C(Nc1ccc(-c2ccnc(Nc3ccc(N4CCOCC4)cc3)n2)cc1)C1CCCN1 (stereo not given) | -1.37 | -1.43 | -0.97 | -1.01 | 8.93%
CC1(C)CCC[C@]2(C)[C@H]3CC(=O)O[C@]3(C)CC[C@@H]12 [Sclareolide (Norambreinolide)] | -2.36 | 3.53 | 6.06 | 2.01 | 1.5%
CC(C)(C)C(=O)OCOC(=O)[C@@H]1N2C(=O)C[C@H]2S(=O)(=O)C1(C)C [sulbactam-pivoxil] | -1.2 | -4.28 | -7.15 | 5.91 | -2.18%
CC(=O)O[C@H]1C[C@@]2(C)[C@@H](C[C@@H](O)[C@H]3[C@@]4(C)CC[C@@H](O)[C@@H](C)[C@@H]4CC[C@@]32C)/C1=C(\CCC=C(C)C)C(=O)O [fusidic-acid] | -0.53 | 0.07 | -1.13 | -8.51 | -1.02%
COc1cc2ncnc(Nc3ccc(F)c(Cl)c3)c2cc1OCCCN1CCOCC1 [gefitinib] | -1.32 | -0.45 | -4.25 | -11.2 | -22.2%
CO[C@H]1/C=C/O[C@@]2(C)Oc3c(C)c(O)c4c(O)c(cc(O)c4c3C2=O)NC(=O)/C(C)=C\C=C\[C@H](C)[C@H](O)[C@@H](C)[C@@H](O)[C@@H](C)[C@H](OC(C)=O)[C@@H]1C [rifamycin-sv] | 0.74 | 1.12 | 3.4 | 4.53 | 2.73%
COc1ccc(/C=C/C(=O)/C=C(O)/C=C/c2ccc(OC)c(OC)c2)cc1OC | 1.2 | -0.13 | 3.36 | 5.15 | 19.7% (active)
CC(C)c1noc(N2CCC(COc3ccc(-c4ccc(S(C)(=O)=O)cc4)nc3)CC2)n1 | -1.46 | -1.84 | -1.48 | -0.49 | -0.23%
Cc1cc(C(=O)Nc2nc3cccc(Cl)c3n2[C@@H]2CCCCN(C(=O)/C=C/CN(C)C)C2)ccn1 | 2.52 | -0.94 | 0.57 | -8.44 | 10.4%
O=C(NCCNCC(O)COc1ccc(O)cc1)N1CCOCC1 (stereo not given) [xamoterol] | -2.07 | -0.88 | -0.13 | 0.01 | 3.26%
Cc1ccc(CNc2ncnc3ccc(-c4ccc(CO)o4)cc23)o1 | -1.31 | 0.26 | 0.15 | -0.45 | 1.88%
C[Se]C[C@H](N)C(=O)O [Se-methylselenocysteine] | 2.05 | 1.18 | 0.23 | 0.93 | 1.8%
CC(C)NNC(=O)c1ccncc1 [iproniazid] | 0.77 | -0.06 | 0.89 | 0.46 | -1.76%
O=C(O)c1cc(-c2ccccc2)nc2ccccc12 [cinchophen] | -0.85 | -0.04 | -2.56 | 0.2 | 2.97%
Nc1n[nH]c2nnc(-c3c(-c4ccccc4)nn4ccccc34)cc12 | 0.55 | -0.27 | -1.29 | 1.74 | -2.81%
